Activity calls are given as the source filed them.
What was measured:
[1] = binders of probe aFSTL3 on microarray, primary screen, stem cell growth factor project, biochemical, small-molecule microarray, fluorescence 635/667 (AID 1064); conditions: higher = more signal;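 note: measures binding of the biotinylated anti-FSTL3 antibody to printed compounds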
[2] = binders from COS7 lysate, DM2A8 probe, primary screen, torsin A project, cell lysate, small-molecule microarray, fluorescence 635/667 (AID 1065); conditions: higher = more signal, COS7 lysate expressing mutant human TOR1A
[3] = binders of probe aFGF2 on microarray, primary screen, stem cell growth factor project, biochemical, small-molecule microarray, fluorescence 635/667 (AID 1067); conditions: higher = more signal;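 note: measures binding of biotinylated aFGF2 protein to printed compounds on slides; z-score merges feature fluorescence and signal-to-noise across triplicate slides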
[4] = binders of probe aFGF10 on microarray, primary screen, stem cell growth factor project, biochemical, small-molecule microarray, fluorescence 635/667 (AID 1071); conditions: higher = more signal;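 note: score merges 667 nm spot intensity and signal to noise from triplicate slides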
[5] = molecular target: Neurogenic locus notch homolog protein 2 (Homo sapiens) (UniProt Q04721); assay: Notch2 binders on small-molecule microarrays, primary screen, biochemical, small-molecule microarray, 635 nm fluorescence, stem cell growth factors (AID 1073); conditions: Notch2 binding, higher = more signal
Sequence of Neurogenic locus notch homolog protein 2 (Homo sapiens) (Q04721 whole entry, looked up, canonical isoform): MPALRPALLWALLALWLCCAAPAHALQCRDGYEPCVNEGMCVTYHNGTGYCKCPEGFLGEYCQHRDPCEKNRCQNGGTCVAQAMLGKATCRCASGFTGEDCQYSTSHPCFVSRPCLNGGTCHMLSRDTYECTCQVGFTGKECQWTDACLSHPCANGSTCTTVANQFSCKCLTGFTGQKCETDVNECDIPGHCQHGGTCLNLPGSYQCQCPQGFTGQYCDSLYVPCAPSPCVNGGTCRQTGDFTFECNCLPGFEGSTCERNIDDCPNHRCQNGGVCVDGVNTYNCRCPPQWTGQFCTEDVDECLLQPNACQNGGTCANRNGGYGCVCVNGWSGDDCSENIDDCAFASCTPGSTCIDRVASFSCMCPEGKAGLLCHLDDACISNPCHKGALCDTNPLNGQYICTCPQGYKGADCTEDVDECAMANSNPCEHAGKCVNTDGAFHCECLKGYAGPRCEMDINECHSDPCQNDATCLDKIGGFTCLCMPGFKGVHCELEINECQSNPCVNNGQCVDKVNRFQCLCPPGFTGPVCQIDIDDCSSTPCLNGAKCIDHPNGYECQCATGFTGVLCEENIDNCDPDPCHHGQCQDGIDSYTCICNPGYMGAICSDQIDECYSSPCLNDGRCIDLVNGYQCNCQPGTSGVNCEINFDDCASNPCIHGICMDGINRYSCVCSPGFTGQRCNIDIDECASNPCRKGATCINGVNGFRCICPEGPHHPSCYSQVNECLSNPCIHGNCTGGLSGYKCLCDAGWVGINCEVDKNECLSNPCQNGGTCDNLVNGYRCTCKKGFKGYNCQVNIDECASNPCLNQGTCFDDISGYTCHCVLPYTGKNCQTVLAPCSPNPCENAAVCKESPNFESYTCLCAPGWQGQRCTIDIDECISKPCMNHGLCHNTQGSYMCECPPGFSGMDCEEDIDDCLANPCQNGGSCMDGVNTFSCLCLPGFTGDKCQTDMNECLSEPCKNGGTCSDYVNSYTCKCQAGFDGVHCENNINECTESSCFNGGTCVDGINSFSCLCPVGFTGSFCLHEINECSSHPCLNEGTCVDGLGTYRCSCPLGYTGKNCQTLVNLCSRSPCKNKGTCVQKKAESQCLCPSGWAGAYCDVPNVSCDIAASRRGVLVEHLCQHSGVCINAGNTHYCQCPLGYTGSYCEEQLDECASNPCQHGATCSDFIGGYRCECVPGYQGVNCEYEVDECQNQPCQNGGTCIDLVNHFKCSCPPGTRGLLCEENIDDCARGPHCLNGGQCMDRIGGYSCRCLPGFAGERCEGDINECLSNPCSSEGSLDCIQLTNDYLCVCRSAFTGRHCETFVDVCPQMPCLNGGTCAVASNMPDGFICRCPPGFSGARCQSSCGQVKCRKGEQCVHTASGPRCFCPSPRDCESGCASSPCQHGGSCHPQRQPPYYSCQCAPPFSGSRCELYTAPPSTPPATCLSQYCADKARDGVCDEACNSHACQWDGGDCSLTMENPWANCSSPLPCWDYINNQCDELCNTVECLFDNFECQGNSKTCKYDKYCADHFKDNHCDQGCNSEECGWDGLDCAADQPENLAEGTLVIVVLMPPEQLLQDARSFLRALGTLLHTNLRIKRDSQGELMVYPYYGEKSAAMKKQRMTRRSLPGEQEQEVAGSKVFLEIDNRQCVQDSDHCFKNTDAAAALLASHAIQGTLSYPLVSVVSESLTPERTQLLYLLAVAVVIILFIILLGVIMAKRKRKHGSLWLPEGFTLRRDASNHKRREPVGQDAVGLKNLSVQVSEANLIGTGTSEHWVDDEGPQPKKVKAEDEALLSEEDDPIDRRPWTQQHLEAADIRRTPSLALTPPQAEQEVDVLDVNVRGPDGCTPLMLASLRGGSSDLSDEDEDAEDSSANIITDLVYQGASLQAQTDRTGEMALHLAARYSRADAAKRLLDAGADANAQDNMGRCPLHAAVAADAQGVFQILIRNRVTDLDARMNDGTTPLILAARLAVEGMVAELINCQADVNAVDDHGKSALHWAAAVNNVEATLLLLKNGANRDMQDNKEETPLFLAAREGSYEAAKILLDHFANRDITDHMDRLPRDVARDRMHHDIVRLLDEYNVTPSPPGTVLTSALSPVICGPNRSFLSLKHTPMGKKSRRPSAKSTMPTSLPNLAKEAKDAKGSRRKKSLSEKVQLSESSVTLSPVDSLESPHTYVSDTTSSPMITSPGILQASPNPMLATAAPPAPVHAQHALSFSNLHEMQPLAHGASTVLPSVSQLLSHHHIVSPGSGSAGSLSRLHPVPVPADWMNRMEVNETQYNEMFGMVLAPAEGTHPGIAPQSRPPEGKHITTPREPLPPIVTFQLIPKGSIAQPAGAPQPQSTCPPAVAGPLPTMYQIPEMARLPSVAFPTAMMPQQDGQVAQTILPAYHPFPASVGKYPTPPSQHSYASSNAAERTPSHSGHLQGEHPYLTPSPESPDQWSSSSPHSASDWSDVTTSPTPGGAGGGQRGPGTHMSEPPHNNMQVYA

[6] = molecular target: Pro-neuregulin-1, membrane-bound isoform (Homo sapiens) (UniProt Q02297); assay: NRG1 binders on small-molecule microarrays, primary screen, psychiatric disease protein project, biochemical, small-molecule microarray, fluorescence 635/667 (AID 1075); conditions: NRG1 binding, 635 nm fluorescence, higher = more signal;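 note: score combines 667 nm spot fluorescence with signal to noise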
[7] = test system: Neuregulin-1 EGF-like domain; assay: binders of neuregulin-1 EGF-like domain, primary screen, biochemical, small-molecule microarray, 635 nm fluorescence (AID 1081); conditions: small-molecule microarray binding, higher = more signal;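 note: binding of the protein to compounds printed on small-molecule microarray slides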
[8] = FRG1 promoter luciferase signal modulators, primary screen, FRG1 inhibition for FSHD, cell-based, C2C12 myotubes, firefly/Renilla luciferase, luminescence (AID 1084); conditions: higher = more signal, called active from +8 up or from −8 down
[9] = binders of probe aFST on microarray, primary screen, stem cell growth factor project, biochemical, small-molecule microarray, fluorescence 635/667 (AID 1086); conditions: higher = more signal;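 note: score merges 667 nm fluorescence with signal-to-noise of each printed compound spot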
[10] = binders of probe aHhip on microarray, primary screen, stem cell growth factor project, biochemical, small-molecule microarray, fluorescence 635/667 (AID 1087); conditions: higher = more signal;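 note: score merges spot fluorescence at 667nm with spot signal to noise ratio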
[11] = test system: PRMT1 (protein arginine N-methyltransferase 1); assay: PRMT1 binders on small-molecule microarrays, primary screen, biochemical, small-molecule microarray, 635 nm fluorescence (AID 1088); conditions: small-molecule microarray binding, higher = more signal;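 note: binding of Prmt1 protein to compounds spotted on small-molecule microarray slides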
[12] = yeast growth modulation, basal conditions, primary screen, YJM789 clinical isolate, OD600, 24 h (AID 1089);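 note: growth of clinical yeast isolate S. cerevisiae YJM 789 seeded 1000 cells per well; test concentration not given here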; conditions: S. cerevisiae YJM789 growth, higher = more signal, called active from +8 up or from −8 down
[13] = fission yeast growth modulation, primary screen, strain 972, OD600, 24 h, no modulator (AID 1090);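 note: basal condition with compound alone and no growth modifier present; test concentration not given here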; conditions: S. pombe 972 growth, higher = more signal, called active from +8 up or from −8 down
[14] = S. cerevisiae growth modulation with rapamycin, primary screen, strain BY4716, OD600, 96 h (AID 1091); conditions: higher = more signal, called active from +8 up or from −8 down; note: test concentration not given here
[15] = molecular target: Torsin-1A-interacting protein 2 (Homo sapiens) (UniProt Q8NFQ8); assay: LULL1 binders on small-molecule microarray, primary screen, cell lysate, human LULL1 lysate, 635/667 nm fluorescence (AID 1092); conditions: hLULL1 lysate binding, 635 nm fluorescence, higher = more signal;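 note: probe is lysate of COS7 cells overexpressing human LULL1; score merges per-feature 667 nm fluorescence with signal-to-noise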
[16] = E. coli growth modulation, two-sided OD650, primary screen, E. coli filamentation project, strain DRC41, 24 h (AID 1093); conditions: OD650, 24 h, higher = more signal, called active from +8 up or from −8 down;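 note: MC1000 strain lacking acrAB efflux and sulA so SOS filamentation is blocked; test concentration not given here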
[17] = small-molecule microarray binders of probe aLefty2, primary screen, biochemical, biotinylated probe, 635/667 nm fluorescence (AID 1094); conditions: higher = more signal;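 note: score merges spot fluorescence near 667 nm with spot signal-to-noise ratio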
[18] = test system: Noggin (protein binding on small-molecule microarray); assay: Noggin binders on small-molecule microarray, primary screen, biochemical, 635/667 nm fluorescence (AID 1095); conditions: 635 nm fluorescence, higher = more signal;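 note: score merges 667 nm feature fluorescence with signal to noise over triplicate slides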
[19] = molecular target: Neurogenic locus notch homolog protein 3 (Homo sapiens) (UniProt Q9UM47); assay: NOTCH3 binders on small-molecule microarray, primary screen, biochemical, 635/667 nm fluorescence (AID 1096); conditions: NOTCH3 binding, 635 nm fluorescence, higher = more signal
Sequence of Neurogenic locus notch homolog protein 3 (Homo sapiens) (Q9UM47 whole entry, looked up): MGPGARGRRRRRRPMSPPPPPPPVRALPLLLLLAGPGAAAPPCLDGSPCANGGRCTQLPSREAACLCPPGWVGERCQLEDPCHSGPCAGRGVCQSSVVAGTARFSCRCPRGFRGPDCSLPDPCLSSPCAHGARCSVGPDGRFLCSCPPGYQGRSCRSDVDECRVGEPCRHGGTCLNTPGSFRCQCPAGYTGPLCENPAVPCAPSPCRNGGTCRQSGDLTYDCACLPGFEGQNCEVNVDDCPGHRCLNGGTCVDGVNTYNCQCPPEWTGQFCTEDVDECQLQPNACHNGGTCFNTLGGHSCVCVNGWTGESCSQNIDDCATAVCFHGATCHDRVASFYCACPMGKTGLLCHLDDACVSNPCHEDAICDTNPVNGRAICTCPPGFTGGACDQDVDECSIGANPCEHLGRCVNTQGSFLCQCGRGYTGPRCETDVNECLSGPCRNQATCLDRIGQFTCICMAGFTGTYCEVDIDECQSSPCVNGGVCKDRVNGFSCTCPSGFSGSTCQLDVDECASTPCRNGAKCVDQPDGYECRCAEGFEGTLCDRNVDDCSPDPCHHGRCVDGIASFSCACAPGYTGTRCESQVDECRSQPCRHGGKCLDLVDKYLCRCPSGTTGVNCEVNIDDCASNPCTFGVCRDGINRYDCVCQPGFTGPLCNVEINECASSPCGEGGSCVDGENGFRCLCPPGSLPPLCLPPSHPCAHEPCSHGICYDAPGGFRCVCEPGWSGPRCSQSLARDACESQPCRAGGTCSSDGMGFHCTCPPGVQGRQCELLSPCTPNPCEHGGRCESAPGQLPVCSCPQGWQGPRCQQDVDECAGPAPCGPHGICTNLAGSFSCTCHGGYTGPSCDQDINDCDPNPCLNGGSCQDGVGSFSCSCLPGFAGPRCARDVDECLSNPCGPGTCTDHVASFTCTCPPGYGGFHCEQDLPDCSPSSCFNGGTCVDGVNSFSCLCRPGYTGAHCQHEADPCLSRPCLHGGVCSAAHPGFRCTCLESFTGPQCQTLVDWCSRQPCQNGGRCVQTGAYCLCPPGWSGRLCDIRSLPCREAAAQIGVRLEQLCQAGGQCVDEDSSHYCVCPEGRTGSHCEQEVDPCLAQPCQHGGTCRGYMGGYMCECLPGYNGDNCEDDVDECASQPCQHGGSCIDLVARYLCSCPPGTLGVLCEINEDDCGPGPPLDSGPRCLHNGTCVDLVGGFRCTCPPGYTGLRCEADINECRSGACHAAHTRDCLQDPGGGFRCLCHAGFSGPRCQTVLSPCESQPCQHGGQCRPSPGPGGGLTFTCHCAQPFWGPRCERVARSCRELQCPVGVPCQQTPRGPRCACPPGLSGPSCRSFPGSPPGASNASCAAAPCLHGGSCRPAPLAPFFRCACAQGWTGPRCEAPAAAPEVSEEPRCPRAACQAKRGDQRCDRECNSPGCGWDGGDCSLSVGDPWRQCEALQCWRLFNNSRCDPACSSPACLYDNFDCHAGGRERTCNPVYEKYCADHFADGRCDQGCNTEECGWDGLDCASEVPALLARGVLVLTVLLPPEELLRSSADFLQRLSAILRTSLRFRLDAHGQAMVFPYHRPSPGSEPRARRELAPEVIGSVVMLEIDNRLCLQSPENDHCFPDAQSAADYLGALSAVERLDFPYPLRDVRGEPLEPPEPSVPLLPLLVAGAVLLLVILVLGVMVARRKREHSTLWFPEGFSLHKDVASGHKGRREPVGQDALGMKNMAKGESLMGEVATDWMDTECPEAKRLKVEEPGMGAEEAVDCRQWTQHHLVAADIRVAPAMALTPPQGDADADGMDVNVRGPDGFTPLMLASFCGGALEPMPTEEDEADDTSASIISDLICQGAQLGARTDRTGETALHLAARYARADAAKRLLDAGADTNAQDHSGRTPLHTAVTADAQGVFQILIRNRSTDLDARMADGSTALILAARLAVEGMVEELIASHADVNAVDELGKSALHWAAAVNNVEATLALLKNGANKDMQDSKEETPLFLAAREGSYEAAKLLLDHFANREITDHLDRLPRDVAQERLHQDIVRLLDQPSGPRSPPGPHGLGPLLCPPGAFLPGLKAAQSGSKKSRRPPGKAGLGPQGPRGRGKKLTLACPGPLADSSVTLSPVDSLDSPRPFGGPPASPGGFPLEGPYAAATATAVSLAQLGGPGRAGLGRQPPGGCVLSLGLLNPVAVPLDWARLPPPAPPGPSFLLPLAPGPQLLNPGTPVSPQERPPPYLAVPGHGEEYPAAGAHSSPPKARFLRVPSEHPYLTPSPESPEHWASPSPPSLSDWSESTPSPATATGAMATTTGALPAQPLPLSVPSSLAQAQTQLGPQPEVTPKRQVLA

[20] = small-molecule microarray binders of probe aEGFR, primary screen, biochemical, biotinylated probe, 635/667 nm fluorescence (AID 1097); conditions: higher = more signal;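 note: probe is a biotinylated anti-EGFR antibody binding compounds printed on slides; score combines fluorescence near 667 nm and signal to noise of each spot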

SMILES	composite z-score [1]	composite z-score [2]	composite z-score [3]	composite z-score [4]	composite z-score [5]	composite z-score [6]	composite z-score [7]	z-score [8]	composite z-score [9]	composite z-score [10]	composite z-score [11]	z-score [12]	z-score [13]	z-score [14]	composite z-score [15]	z-score [16]	composite z-score [17]	composite z-score [18]	composite z-score [19]	composite z-score [20]
COc1cc(CO)cc(I)c1O[C@H]1C=C(C(=O)NCCO)C[C@@H](N(C(=O)c2cc3ccccc3oc2=O)C2CCCCCC2)[C@@H]1O	-0.386	0.419	-0.0935	0.661	0.511	-0.19	-0.52	-0.738 (inactive)	-0.0938	0.0646	-0.446	-0.13 (inactive)	-1.59 (inactive)	-1.26 (inactive)	-0.188	1.86 (inactive)	-0.198	0.437	0.383	-0.207
CCCNC(=O)[C@@]1(Sc2ccc(C)cc2)CC(=O)N(Cc2ccccc2C(F)(F)F)[C@@H]1c1ccc(CO)cc1I	-0.0981	2.46	-0.0583	-0.0686	0.267	1.22	1.07	-0.267 (inactive)	0.574	-0.0346	1.53	-0.36 (inactive)	-2.45 (inactive)	0.283 (inactive)	2.19	-1.57 (inactive)	-0.0125	0.932	0.958	-0.0435
CN(C)CCCCCCNC(=O)[C@@H]1C[C@@H]2C(=O)N3CCC[C@H]3C(=O)N2[C@@H]1c1ccc(O)cc1	0.675	1.9	0.0923	1.18	0.697	0.543	1.35	1.53 (inactive)	0.886	0.124	1.53	-3.92 (inactive)	-0.974 (inactive)	-0.982 (inactive)	2.51	0.434 (inactive)	0.312	1.5	1.05	0.28
CCCC1(C(=O)OC)C=C2C(=C(c3ccccc3)C(=O)C2C)CN1 (stereo not given)	1.43	-0.289	-0.0869	-0.121	0.725	0.768	0.861	2.51 (inactive)	0.387	0.154	-0.406	0.283 (inactive)	0.312 (inactive)	0.763 (inactive)	1.64	-0.375 (inactive)	0.248	-0.533	0.0144	0.0384
[N-]=[N+]=Nc1ccccc1[C@H]1OC(c2ccc(OCCCO)cc2)=N[C@@]1(CCS(=O)(=O)c1ccccc1)C(=O)NCc1ccccc1	-0.196	0.144	0.0843	0.935	1.66	1.44	1.34	5.01 (inactive)	1.58	0.258	1.57	-0.832 (inactive)	0.342 (inactive)	2.23 (inactive)	3.63	-0.443 (inactive)	0.154	0.669	1.1	0.174
O=C1O[C@H](c2ccccc2)[C@H](c2ccccc2)N2[C@H]1[C@@H](C(=O)NC[C@H](O)c1ccccc1)[C@]1(C(=O)Nc3ccccc31)[C@H]2c1ccc(O)cc1	-0.0095	0.298	-0.0342	-0.111	0.633	-0.199	1.19	0.484 (inactive)	0.153	0.0542	1.39	0.754 (inactive)	0.817 (inactive)	1.7 (inactive)	2.56	-0.408 (inactive)	-0.134	0.798	0.608	-0.108
COCCCNC(=O)[C@@H]1c2ccccc2C(=O)N(Cc2ccccc2OC)[C@H]1c1ccc(CO)cc1	-0.169	0.64	-0.0021	0.584	0.239	1.8	1.34	-1.57 (inactive)	-0.0311	-0.0645	-0.244	0.118 (inactive)	-0.757 (inactive)	-0.921 (inactive)	2.56	-0.0935 (inactive)	-0.157	1.68	0.876	-0.115
CCCCC(=C=CC[C@@H](O)c1ccc(CO)o1)CCO	-0.369	0.152	-0.0602	0.143	-0.168	0.457	1.19	0.161 (inactive)	-0.118	0.238	0.954	1.46 (inactive)	-0.614 (inactive)	0.297 (inactive)	0.418	0.572 (inactive)	-0.13	0.436	0.0341	-0.071
COC(=O)c1c(CC[C@@H](CO)NC(=O)N[C@H](Cc2ccccc2)Cn2cc(-c3ccccn3)nn2)oc(C(C)=O)c1C(=O)OC	-0.241	0.0467	-0.083	0.19	-0.143	0.813	1.09	-0.533 (inactive)	-0.217	-0.271	0.73	-0.413 (inactive)	0.0254 (inactive)	-0.398 (inactive)	1.68	-0.419 (inactive)	-0.207	-0.151	0.0619	-0.096
CCOC(=O)C[C@H]1[C@H](OC(=O)c2ccc(C(=O)c3ccccc3)cc2)[C@@H](NC(=O)Cc2ccc(OC)cc2)c2cc(OCCCO)ccc2N1C(=O)c1ccc2ccccc2n1	-0.537	0.0267	-0.0887	0.371	0.298	0.843	0.325	-2.62 (inactive)	0.612	-0.0994	0.794	0.328 (inactive)	-0.22 (inactive)	0.605 (inactive)	1.6	0.213 (inactive)	0.0768	0.666	1.16	0.0182
COc1cc2c(cc1O)C=[N+](Cc1cc3c(cc1Br)OCO3)CC2	0.305	0.08	-0.131	0.0873	-0.441	0.632	0.042	2.28 (inactive)	-0.332	-0.137	0.168	0.213 (inactive)	-9.96 (active)	-0.208 (inactive)	0.379	-1.52 (inactive)	-0.0285	-0.833	-0.223	-0.188
[N-]=[N+]=Nc1ccccc1C[C@@]1(C(=O)N2CCCCC2)N=C(c2ccc(OCCCO)cc2)O[C@@H]1c1ccccc1	0.155	1.1	0.0137	0.763	1.47	1.74	1.11	-4.6 (inactive)	0.884	0.0873	1.14	-1.96 (inactive)	-2.65 (inactive)	0.737 (inactive)	2.97	2.76 (inactive)	0.101	0.0588	1.04	-0.0382
COCCOC(=O)N1C(=O)[C@@]2(c3ccccc31)[C@H](c1ccc(OCCO)cc1)N1[C@H](c3ccccc3)[C@H](c3ccccc3)OC(=O)[C@H]1[C@@H]2C(=O)N1CCc2cc(OC)c(OC)cc2C1	-0.128	0.974	0.123	1.15	1.33	1.29	1.28	-1.82 (inactive)	0.799	0.176	1.53	1.93 (inactive)	0.856 (inactive)	4.71 (inactive)	3.09	0.0474 (inactive)	0.284	1.12	1.14	0.246
COCCCNC(=O)[C@@]1(Cc2ccccc2)N=C(c2ccc(OCCCO)cc2)O[C@H]1c1ccccc1CN=[N+]=[N-]	0.988	1.35	0.0762	0.806	1.25	1.74	1.11	-0.989 (inactive)	1.54	-0.194	1.56	-0.201 (inactive)	0.351 (inactive)	0.463 (inactive)	3.16	1.06 (inactive)	0.277	0.445	1.05	0.163
Cc1ccc([C@H]2C(C(=O)O)=CCN2S(=O)(=O)c2ccc(C)cc2)cc1	-0.0451	0.0722	-0.0271	0.231	0.539	1.24	1.1	-0.186 (inactive)	0.224	-0.0305	0.472	-0.76 (inactive)	0.366 (inactive)	-0.18 (inactive)	2.82	-0.264 (inactive)	0.228	0.11	0.189	-0.0828
COc1cc2c(cc1O)C(c1cccs1)N(Cc1ccc([N+](=O)[O-])o1)CC2 (stereo not given)	-0.116	1.85	-0.0265	0.724	0.881	1.54	0.387	-1.63 (inactive)	0.583	-0.0994	0.298	-2.77 (inactive)	-4.47 (inactive)	-2.27 (inactive)	1.02	-0.73 (inactive)	0.156	-0.419	0.32	-0.0859
CN1C(=O)C2C=CC(C(O)c3ccccc3)N(N3CCCCC3)C2C1=O (stereo not given)	-0.239	0.876	0.054	1.02	1.42	1.62	1.02	-1.13 (inactive)	0.406	-0.0346	0.664	0.201 (inactive)	0.24 (inactive)	0.404 (inactive)	3.52	-2.05 (inactive)	0.0215	0.145	0.646	0.0713
CCN(CC)c1ccc(N2CC=CC34O[C@@H]5/C=C\CCC(C)OC(=O)C5[C@H]3C(=O)N(CCCCCO)[C@@H]4C2=O)cc1 (stereo not given in full)	-0.129	-0.474	-0.103	-0.497	-1.45	-0.551	-0.506	0.376 (inactive)	-0.284	-0.37	-0.895	0.026 (inactive)	-1.42 (inactive)	-0.399 (inactive)	-1.3	-0.374 (inactive)	-0.283	-0.663	-0.134	-0.238
COc1ccc([Si](C)(C)[C@@H]2[C@@H](CCO)O[C@]3(C(=O)N(Cc4cccc(N5CCOC5=O)c4)c4ccccc43)[C@H]2C)cc1	0.0806	0.229	-0.0704	0.289	1.03	0.775	0.953	-1.65 (inactive)	0.0855	-0.156	1.42	4.03 (inactive)	0.643 (inactive)	37.8 (active)	0.97	0.516 (inactive)	-0.0357	0.825	0.797	-0.0564
CCC(CC)C(O)C1C=CC2C(=O)N(c3ccccc3)C(=O)C2N1Nc1ccccc1 (stereo not given)	0.525	0.814	0.21	0.974	1.62	1.94	1.27	-1.31 (inactive)	1.42	-0.216	1.49	0.296 (inactive)	-0.914 (inactive)	0.204 (inactive)	3.53	0.272 (inactive)	0.503	0.403	1.07	0.228

Source: PubChem BioAssay
